Test results taken from PubChem BioAssay AID1159580 (chemical genetic matrix, 2015).
Values joined by “and” are separate entries in the source; they are usually repeats but may differ in a detail not shown here. Equal entries are not always repeated. Screen size: about 5,500 compounds; about 2,000 (36%) were called active. About 18% were inconclusive and are not listed. No stated cut-off is given here; in the data, active means normalized growth mostly below about 0.91 (no sharp cut-off); inconclusive means no clear call, values can overlap the other calls; inactive means mostly above about 0.92. Some of the results follow.

Assay: chemical genetic growth profiling, strain panel (AID 1159580);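 further: tested at 20 µM; growth read once vehicle control cultures reached saturation at 30 °C; 1 = growth at the plate median or of vehicle wells; lower values mean less growth of the strain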
Conditions: S. cerevisiae deletion strains, growth OD

Measured: normalized growth

Cc1cc(C)nc(NS(=O)(=O)c2ccc(N)cc2)n1
inactive: locus YAL013W, strain DEP1, active compounds read low 0.998 | locus YAL021C, strain ccr4, active compounds read low 0.957 | locus YAL026C, strain drs2, active compounds read low 0.974 | locus YAL030W, strain snc1, active compounds read low 0.972 | locus YBL061C, strain skt5, active compounds read low 0.985 | locus YBR009C, strain hhf1, active compounds read low 0.934 | locus YBR021W, strain FUR4, active compounds read low 1.01 | locus YBR023C, strain chs3, active compounds read low 0.982 | locus YBR171W, strain sec66, active compounds read low 0.989 | locus YBR229C, strain ROT2, active compounds read low 0.999 | locus YBR231C, strain swc5, active compounds read low 0.998 | locus YBR279W, strain paf1, active compounds read low 0.982 | locus YCL011C, strain gbp2, active compounds read low 0.96 | locus YCL016C, strain dcc1, active compounds read low 0.966 | locus YCL029C, strain bik1, active compounds read low 0.981 | locus YCL069W, strain vba3, active compounds read low 0.969 | locus YCR088W, strain abp1, active compounds read low 0.965 | locus YDL005C, strain med2, active compounds read low 0.969 | locus YDL035C, strain GPR1, active compounds read low 0.988 | locus YDL040C, strain nat1, active compounds read low 0.98 | locus YDL074C, strain BRE1, active compounds read low 1.01 | locus YDL101C, strain DUN1, active compounds read low 0.99 | locus YDL134C, strain PPH21, active compounds read low 0.996 | locus YDL185W, strain tfp1, active compounds read low 0.938 | locus YDL192W, strain arf1, active compounds read low 0.963 | locus YDR001C, strain nth1, active compounds read low 0.963 | locus YDR069C, strain doa4, active compounds read low 0.991 | locus YDR101C, strain arx1, active compounds read low 1 | locus YDR137W, strain rgp1, active compounds read low 0.981 | locus YDR150W, strain NUM1, active compounds read low 0.999 | locus YDR159W, strain sac3, active compounds read low 0.914 | locus YDR162C, strain NBP2, active compounds read low 0.981 | locus YDR195W, strain ref2 0.959 | locus YDR297W, strain sur2, active compounds read low 0.983 | locus YDR318W, strain mcm21, active compounds read low 0.964 | locus YDR334W, strain swr1, active compounds read low 0.985 | locus YDR335W, strain msn5, active compounds read low 0.977 | locus YDR388W, active compounds read low 0.967 | locus YDR392W, strain spt3, active compounds read low 0.91 | locus YDR502C, strain sam2, active compounds read low 0.98 | locus YEL003W, strain gim4, active compounds read low 0.967 | locus YEL037C, strain rad23, active compounds read low 0.983 | locus YEL061C, strain CIN8 (second series), active compounds read low 0.972 | locus YEL061C, strain CIN8, active compounds read low 1 | locus YER015W, strain faa2, active compounds read low 0.996 | locus YER016W, strain bim1, active compounds read low 0.96 | locus YER110C, active compounds read low 0.99 | locus YER111C, strain swi4, active compounds read low 0.965 | locus YER155C, strain BEM2 (second series), active compounds read low 1.01 | locus YER155C, strain BEM2, active compounds read low 0.996 | locus YER167W, strain BCK2, active compounds read low 0.995 | locus YFR010W, strain ubp6, active compounds read low 0.996 | locus YGL078C, strain dbp3, active compounds read low 0.977 | locus YGL086W, strain mad1, active compounds read low 1 | locus YGL167C, strain pmr1, active compounds read low 0.977 | locus YGL173C, strain kem1, active compounds read low 0.979 | locus YGL227W, strain vid30, active compounds read low 0.988 | locus YGL240W, strain doc1, active compounds read low 1.01 | locus YGL248W, strain PDE1, active compounds read low 0.998 | locus YGL253W, strain hxk2, active compounds read low 0.968 | locus YGR135W, strain pre9, active compounds read low 0.995 | locus YGR229C, strain SMI1, active compounds read low 0.989 | locus YGR252W, strain gcn5, active compounds read low 1.17 | locus YHR013C, strain ard1, active compounds read low 0.92 | locus YHR027C, strain rpn1, active compounds read low 0.973 | locus YHR030C, strain SLT2, active compounds read low 0.995 and 0.954 | locus YHR079C, strain IRE1 (second series), active compounds read low 0.97 | locus YHR079C, strain IRE1, active compounds read low 0.981 | locus YHR094C, strain hxt1, active compounds read low 0.968 | locus YHR129C, strain ARP1, active compounds read low 0.997 | locus YHR142W, strain chs7, active compounds read low 0.968 | locus YHR200W, strain rpn10, active compounds read low 0.98 | locus YIL066C, strain RNR3, active compounds read low 1.01 | locus YIL073C, strain SPO22, active compounds read low 0.842 | locus YIL125W, strain kgd1, active compounds read low 0.954 | locus YIR030C, strain dcg1, active compounds read low 0.983 | locus YJL092W, strain hpr5, active compounds read low 0.981 | locus YJL095W, strain BCK1 (second series), active compounds read low 0.983 | locus YJL095W, strain BCK1, active compounds read low 1.02 and 0.967 | locus YJL115W, strain asf1, active compounds read low 0.968 | locus YJL129C, strain trk1, active compounds read low 0.98 | locus YJL134W, strain LCB3, active compounds read low 0.985 | locus YJL154C, strain vps35, active compounds read low 0.978 | locus YJL164C, strain tpk1, active compounds read low 0.963 | locus YJL166W, strain qcr8, active compounds read low 1.01 | locus YJL168C, strain set2, active compounds read low 0.977 | locus YJL187C, strain SWE1 (second series), active compounds read low 0.987 | locus YJR043C, strain POL32, active compounds read low 1
